Test results: PubChem BioAssay (NCI)
About 83,000 compounds went through this panel and 20% of them were active in at least one assay; those are over-represented in the sample as a whole.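 The endpoint reported here, percent growth, reads 100 for growth as untreated, 0 for no net growth and -100 for all cells dead.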 Unmarked numbers belong to inactive results. Activity calls are given as the source filed them. Rule for the calls: active = growth percent below 10; inactive = the rest.

Tests used:
Experiment in all cases: NCI-60 one-dose screen, 48 h (100 = growth as untreated, 0 = no growth, -100 = all killed)
Settings in all cases: 10 µM unless noted
[1] = system: DU-145 prostate
[2] = system: K-562 leukemia
[3] = system: MALME-3M melanoma
[4] = system: MDA-MB-231 breast
[5] = system: RXF 393 renal
[6] = system: SF-268 CNS
[7] = system: SF-295 CNS
[8] = system: SF-539 CNS
[9] = system: UACC-257 melanoma
[10] = system: M14 melanoma
[11] = system: HCT-15 colon
[12] = system: HT29 colon
[13] = system: SNB-75 CNS
[14] = system: SNB-19 CNS
[15] = system: U251 CNS
[16] = system: PC-3 prostate
[17] = system: SK-MEL-5 melanoma
[18] = system: UACC-62 melanoma
[19] = system: LOX IMVI melanoma
[20] = system: SK-MEL-28 melanoma

SMILES | growth [1] | growth [2] | growth [3] | growth [4] | growth [5] | growth [6] | growth [7] | growth [8] | growth [9] | growth [10] | growth [11] | growth [12] | growth [13] | growth [14] | growth [15] | growth [16] | growth [17] | growth [18] | growth [19] | growth [20]
O=C(CC12CC3CC(CC(C3)C1)C2)NCCOCCOCCNC(=O)c1cc2c(o1)C(=O)c1ccccc1C2=O | -95.7% (active) | 1.74% (active) | -97.1% (active) | -9.38% (active) | -92.3% (active) | -16.4% (active) | -94.2% (active) | -96.1% (active) | -95.3% (active) | -73.6% (active) | -80.2% (active) | 3.08% (active) | -99% (active) | -16.3% (active) | -87.8% (active) | 4.8% (active) | -97.5% (active) | -94.9% (active) | -95.1% (active) | -73.5% (active)
CCCCCOC(=O)c1ccc(NC(=O)CNCC(C)C)cc1 | 102% | 88.8% | 107% | 57.7% | 89.7% | 95.9% | 100% | 102% | 99.3% | 97.4% | 86.8% | 80.6% | 86.3% | 90.6% | 93.1% | 65.8% | 95.7% | 91.6% | 94.4% | 105%
CCCCNCC(=O)Nc1ccc(C(=O)OCC)cc1 | 114% | 92.4% | 106% | 103% | 110% | 104% | 99.4% | 105% | 103% | 97.3% | 91.5% | 86.7% | 108% | 103% | 101% | 71.8% | 101% | 95.3% | 103% | 115%
CCC(C)NCc1ccccc1 (stereo not given) | 106% | 98.1% | 105% | 96.4% | 99.3% | 98.9% | 98.9% | 102% | 103% | 96.9% | 107% | 84.9% | 95.9% | 102% | 102% | 78.1% | 106% | 95.3% | 102% | 112%
CN1CCN(CCCOc2ccc3nc(Nc4cc(Cl)cc(Cl)c4)ccc3c2)CC1 | -84.1% (active) | -61.8% (active) | -54.4% (active) | -73.2% (active) | -60.6% (active) | -78.9% (active) | -75.9% (active) | -86.5% (active) | -81.5% (active) | -62.2% (active) | -87.6% (active) | -94.4% (active) | -94.5% (active) | -76.2% (active) | -87.5% (active) | -57.8% (active) | -94.9% (active) | -81.5% (active) | -94.4% (active) | -87.2% (active)
CCNCCNc1cc(-c2ccc(C(F)(F)F)cc2)c(C#N)c2nc3cc(Cl)c(Cl)cc3n12 | -93% (active) | -63.7% (active) | -77.9% (active) | -73.2% (active) | -96.3% (active) | -76.3% (active) | -91.2% (active) | -92.9% (active) | -85.4% (active) | -81.5% (active) | -80.1% (active) | -85.5% (active) | -93.7% (active) | -62.7% (active) | -94% (active) | -88.4% (active) | -98.9% (active) | -63.3% (active) | -74% (active) | -96.5% (active)
Cl.Fc1c[c-]c(-c2ccccn2)c(F)c1.[Pt].c1ccc(P(c2ccccc2)C([PH+](c2ccccc2)c2ccccc2)[PH+](c2ccccc2)c2ccccc2)cc1 | 26.1% | 13.6% | -12.9% (active) | -16% (active) | 13.3% | 26.4% | 5.14% (active) | 9.54% (active) | 6.42% (active) | 18.7% | 56.1% | 11.8% | 7.77% (active) | 27.1% | 16.4% | 7.49% (active) | -91% (active) | 23.2% | 11.7% | 34.4%
N#C/C(=C\c1ccc(Br)cc1)n1nnc2cc(Cl)c(Cl)cc21 | 34% | 8.99% (active) | 67.5% | 33% | -6.31% (active) | 59.2% | 65.8% | 49.8% | 52.4% | 31.3% | 14% | 9.9% (active) | 25.5% | 47.7% | 23.4% | 33.5% | 43.3% | 46.7% | -9.55% (active) | 51.4%
O=C1Nc2ccccc2/C1=N/N=C/c1ccsc1 | 111% | 89.9% | 103% | 92.5% | 111% | 101% | 108% | 103% | 104% | 105% | 98% | 112% | 87.8% | 95.5% | 104% | 107% | 101% | 93% | 95.1% | 110%
Cc1[nH]c(-c2nc3ccccc3[nH]2)c(C)c1C(=O)NNc1ccc(Cl)cc1 | 105% | 94.1% | 94.5% | 79.2% | 103% | 95.3% | 109% | 95.7% | 91% | 102% | 94.1% | 104% | 87.1% | 87.1% | 103% | 85.6% | 98.2% | 90.2% | 93.6% | 99.6%
NC(N)=N/N=C(/c1ccccc1)c1ccccc1F | 15% | 4% (active) | 35.7% | 22.1% | 43% | 51.8% | 11.8% | 2.84% (active) | 68.1% | -45.4% (active) | 22% | 8.59% (active) | 7.44% (active) | 30.9% | 24.2% | 14.1% | 15.8% | 20.2% | 46.3% | 63.4%
CCNCCNc1cc(-c2cccc(C(F)(F)F)c2)c(C#N)c2nc3ccccc3n12 | -74.9% (active) | -65.8% (active) | -77.3% (active) | -66.2% (active) | -85.6% (active) | -73.8% (active) | -82.3% (active) | -88.7% (active) | -84.4% (active) | -89.3% (active) | -91.4% (active) | -82.5% (active) | -89.3% (active) | -20.3% (active) | -88.7% (active) | -59% (active) | -96.1% (active) | -68.6% (active) | -85.7% (active) | -81.9% (active)
N#Cc1c(NC(=O)c2cccc(C(F)(F)F)c2)sc2c1CCC(=O)C2 | 24% | 6.88% (active) | -64.9% (active) | -54.3% (active) | -23.5% (active) | 1.68% (active) | -6.4% (active) | -57.8% (active) | -3.73% (active) | -68.2% (active) | -39.4% (active) | 2.24% (active) | -50.5% (active) | 12.3% | 0.284% (active) | -42% (active) | -95.6% (active) | -51.1% (active) | -12.7% (active) | -42.5% (active)
CN(C)CCOC(=O)Nc1ccc(Cl)cc1 | 110% | 90.5% | 114% | 93.8% | 118% | 105% | 103% | 102% | 101% | 90.5% | 108% | 82.7% | 96.3% | 106% | 101% | 65.4% | 99% | 97.2% | 101% | 115%
C=CCN1C(=O)[C@]2(SC1=S)[C@H](c1cccc(Cl)c1)CN(C)[C@]21C(=O)NC2C=CC(Cl)=C[C@H]21 (stereo not given in full) | 48.8% | 22.9% | 35.7% | 26.8% | 35.4% | 52.9% | 32.1% | 81.1% | 26.5% | 29.9% | 27% | 27.9% | 44.4% | 59.9% | 67.8% | 7.5% (active) | 42% | 36.1% | 13.3% | 64.1%
Nc1nc(Nc2ccc(Cl)cc2)nn1S(=O)(=O)c1ccc(-c2ccc(F)cc2)cc1 | 88.7% | 83.5% | 113% | 87.8% | 92.3% | 76.3% | 99.1% | 94% | 107% | 89.8% | 77.4% | 80% | 79% | 88.8% | 88.8% | 67.4% | 98.7% | 72.5% | 83.6% | 94.5%
